Measured values as given in the supplement of paper PMC12645437, “Orthogonal IMiD-Degron Pairs Induce Selective Protein Degradation in Cells” (ACS Chemical Biology, 2025).
Whole data set: some 8,300 sequences, median “log2 fold change of degron read counts, EGFP-low vs EGFP+ sorted cells (limma voom), compound-induced degradation” near -1.1, cut for the highest 2% near 3.2. Many of the other results were omitted from the sample, so the highest values are more common in it than they were.

T1: CRBN, Q96SW2
T1 chain: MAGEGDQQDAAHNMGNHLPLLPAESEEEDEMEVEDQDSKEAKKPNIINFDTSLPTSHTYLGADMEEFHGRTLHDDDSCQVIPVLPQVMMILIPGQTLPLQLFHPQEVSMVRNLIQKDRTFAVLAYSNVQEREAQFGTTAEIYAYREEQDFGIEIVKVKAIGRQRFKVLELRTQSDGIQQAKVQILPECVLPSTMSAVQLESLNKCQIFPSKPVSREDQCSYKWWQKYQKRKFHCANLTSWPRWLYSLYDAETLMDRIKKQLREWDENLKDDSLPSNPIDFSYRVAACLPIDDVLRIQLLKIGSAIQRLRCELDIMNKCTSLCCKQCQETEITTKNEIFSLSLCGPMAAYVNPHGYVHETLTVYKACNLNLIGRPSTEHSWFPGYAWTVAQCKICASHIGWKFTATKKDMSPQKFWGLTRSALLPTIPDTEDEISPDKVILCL

B1: 46L_47E_49N_50Q_52G_53F_54W_55C_67L_, Q9UKT9 (peptide)
chain: LECNQCGFWCTQKGNLLRHIKL
B2: 46F_47Y_49D_50I_52G_53A_54V_55F_67L_, Q9UKT9 (peptide)
chain: FYCDICGAVFTQKGNLLRHIKL
B3: 46F_47C_49N_50Q_52G_53R_54T_55F_67L_, Q9UKT9 (peptide)
chain: FCCNQCGRTFTQKGNLLRHIKL
B4: 46F_47K_49N_50Q_52G_53R_54H_55F_67L_, Q9UKT9 (peptide)
chain: FKCNQCGRHFTQKGNLLRHIKL
B5: 46F_47I_49E_50I_52G_53A_54F_55F_67L_, Q9UKT9 (peptide)
chain: FICEICGAFFTQKGNLLRHIKL
B6: 46F_47E_49S_50V_52G_53H_54C_55F_67L_, Q9UKT9 (peptide)
chain: FECSVCGHCFTQKGNLLRHIKL
B7: 46F_47C_49N_50V_52G_53A_54V_55F_67L_, Q9UKT9 (peptide)
chain: FCCNVCGAVFTQKGNLLRHIKL
B8: 46F_47V_49N_50Q_52G_53H_54Y_55F_67L_, Q9UKT9 (peptide)
chain: FVCNQCGHYFTQKGNLLRHIKL
B9: 46F_47F_49N_50Q_52G_53H_54D_55F_67L_, Q9UKT9 (peptide)
chain: FFCNQCGHDFTQKGNLLRHIKL
B10: 46F_47Q_49E_50V_52G_53A_54C_55F_67L_, Q9UKT9 (peptide)
chain: FQCEVCGACFTQKGNLLRHIKL
B11: 46F_47L_49E_50V_52G_53A_54C_55F_67L_, Q9UKT9 (peptide)
chain: FLCEVCGACFTQKGNLLRHIKL
B12: 46F_47R_49E_50V_52G_53A_54C_55F_67L_, Q9UKT9 (peptide)
chain: FRCEVCGACFTQKGNLLRHIKL
B13: 46F_47V_49E_50V_52G_53A_54C_55F_67L_, Q9UKT9 (peptide)
chain: FVCEVCGACFTQKGNLLRHIKL
B14: 46F_47I_49E_50V_52G_53A_54C_55F_67L_, Q9UKT9 (peptide)
chain: FICEVCGACFTQKGNLLRHIKL
B15: 46F_47M_49E_50V_52G_53A_54C_55F_67L_, Q9UKT9 (peptide)
chain: FMCEVCGACFTQKGNLLRHIKL
B16: 46F_47T_49E_50V_52G_53A_54C_55F_67L_, Q9UKT9 (peptide)
chain: FTCEVCGACFTQKGNLLRHIKL
B17: 46F_47Y_49E_50V_52G_53A_54C_55F_67L_, Q9UKT9 (peptide)
chain: FYCEVCGACFTQKGNLLRHIKL
B18: 46F_47S_49E_50V_52G_53A_54C_55F_67L_, Q9UKT9 (peptide)
chain: FSCEVCGACFTQKGNLLRHIKL
B19: 46L_47G_49E_50I_52G_53F_54P_55C_67L_, Q9UKT9 (peptide)
chain: LGCEICGFPCTQKGNLLRHIKL
B20: 46F_47E_49E_50I_52G_53R_54N_55F_67L_, Q9UKT9 (peptide)
chain: FECEICGRNFTQKGNLLRHIKL
B21: 46L_47M_49E_50I_52G_53F_54F_55C_67L_, Q9UKT9 (peptide)
chain: LMCEICGFFCTQKGNLLRHIKL
B22: 46F_47N_49E_50I_52G_53H_54G_55F_67L_, Q9UKT9 (peptide)
chain: FNCEICGHGFTQKGNLLRHIKL
B23: 46F_47T_49P_50V_52G_53A_54Q_55F_67L_, Q9UKT9 (peptide)
chain: FTCPVCGAQFTQKGNLLRHIKL
B24: 46F_47K_49P_50I_52G_53H_54L_55F_67L_, Q9UKT9 (peptide)
chain: FKCPICGHLFTQKGNLLRHIKL
B25: 46F_47T_49N_50V_52G_53A_54G_55F_67L_, Q9UKT9 (peptide)
chain: FTCNVCGAGFTQKGNLLRHIKL
B26: 46L_47Q_49E_50I_52G_53F_54D_55C_67L_, Q9UKT9 (peptide)
chain: LQCEICGFDCTQKGNLLRHIKL
B27: 46L_47T_49N_50Q_52G_53F_54Q_55C_67L_, Q9UKT9 (peptide)
chain: LTCNQCGFQCTQKGNLLRHIKL
B28: 46F_47R_49D_50I_52G_53A_54Y_55F_67L_, Q9UKT9 (peptide)
chain: FRCDICGAYFTQKGNLLRHIKL

Biological target: T1, CRBN, Q96SW2
Assay: log2 fold change of degron read counts, EGFP-low vs EGFP+ sorted cells (limma voom), compound-induced degradation; higher = more compound-induced degradation of the degron-EGFP fusion; degrons are variants of IKZF1/3 zinc finger 2; compound dose not given here
Settings: Jurkat, 18 h
[1] = compound: compound 19 (5-tert-butyl-thalidomide)
[2] = compound: compound 22 (5-morpholino-thalidomide)
[3] = compound: compound 33 (diphenyl IMiD analogue)
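Note: pooled lentiviral library of zinc finger degron-EGFP fusions in mCherry-positive Jurkat cells, FACS-sorted after compound exposure, with degron abundance counted by next-generation sequencing.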

Sequence	log2 fold change of degron read counts [1]	log2 fold change of degron read counts [2]	log2 fold change of degron read counts [3]	log2 fold change of degron read counts (compound: thalidomide)
B1	-1.99	-1.69	-1.79	-1.63
B2	2.92	2.45	1.34	-1.18
B3	-2.96	-2.98	-2.8	-2.49
B4	-2.42	-3.25	-2.92	-2.39
B5	-1.14	0.177	1.46	0.874
B6	-2.85	-3.1	-2.83	-3.04
B7	-1.07	-0.182	1.49	-0.139
B8	-3.08	-3.34	-2.73	-2.44
B9	-3.06	-4.05	-2.94	-2.8
B10	0.807	2.69	2.23	3.69
B11	0.437	-0.686	1.57	1.59
B12	-0.334	-0.2	1.72	1.5
B13	-0.0594	1.78	2.4	2.7
B14	-0.743	2.1	2.52	2.75
B15	-0.094	0.00255	2.45	1.45
B16	1.37	2.52	2.51	2.66
B17	3.74	3.85	3.1	1.37
B18	3.26	2.28	2.54	1.34
B19	-1.16	-1.81	-2.14	-1.69
B20	-2.61	-2.28	-0.395	-0.731
B21	-0.461	-0.234	1.75	0.617
B22	-2.44	-2.67	-3.6	-2.95
B23	0.0342	2.63	2.78	2.72
B24	-2.52	-3	-3.86	-2.43
B25	-0.827	-0.181	0.811	0.259
B26	-2.82	-2.45	-2.23	-1.2
B27	-2.38	-2.53	-1.48	-1.47
B28	-1.87	-1.92	-0.0846	0.62
